# Screening results: PubChem BioAssay, National Center for Advancing Translational Sciences (NCATS)
# Rows were chosen to be rich in hits. Some 1.2% of all compounds tested hit in one or more screens of this group.
# KCNH2 WT inh: qHTS for Inhibitors of KCHN2 3.1: Wildtype qHTS | Voltage-gated inwardly rectifying potassium channel KCNH2 (Homo sapiens), Q12809 | AID 720551, 2013 | 340,000 tested, 0.37% active | U2OS, BacMam KCNH2, thallium flux FluxOr; active compounds read low | activity change, % at 1.84 µM;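 active means maximum activity change below -70%; inconclusive means maximum activity change between -70% and -50%; inactive means maximum activity change above -50%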; further: on the % scale 0 is the no-effect control and ±100 the full control effect
#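 U2OS cells were transduced with wild-type KCNH2 virus (2.03 x 10^8 / mL) for 4 h at room temperature, then cultured overnight at 37 C. Thallium flux was read with FluxOr dye. Rate constants were normalized to DMSO controls.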
# TSG101-PTAP inh: qHTS Assay for Iinhibitors of HIV-1 Budding by Blocking the Interaction of PTAP/TSG101 | Potency, µM (top dose mostly 115 µM), without a hit: at the top dose activity change, negative = inhibition, hits mostly inhibitors | Fluorescence polarization, FITC-PTAP peptide / Tsg101 binding | AID 493005, 2010 | 340,000 tested, under 10 active | Tumor susceptibility gene 101 protein (Homo sapiens), Q99816; active means well fitted inhibition curve with a large enough effect in the main read-out, with a control signal flat, not every such curve was filed as active; inconclusive means small, poorly fitted or top-dose-only effect, or effect the other way, or a change in a side signal; inactive means no such curve, though single readings can be large or run the other way; further: potency means the concentration at half of the fitted maximal effect; % of control where 0% means no effect
#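 Fluorescence anisotropy tracks displacement of a FITC-tagged PTAP peptide (50 nM) from the Tsg101 binding domain (10 uM), following a 20 min room-temperature incubation at pH 7.5.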
# Tb PFK inh: qHTS Assay to Find Inhibitors of T. brucei phosphofructokinase. ATP-dependent 6-phosphofructokinase (Trypanosoma brucei brucei), O15648. Potency, µM (highest dose often 57.5 µM), inactives show at the top dose activity, negative = inhibition, usual class: inhibitors. T. brucei PFK, ADP-Glo luminescence. 330,000 tested, 0.17% active; active means well fitted inhibition curve with a large enough effect; inconclusive means small, poorly fitted or top-dose-only effect, or effect the other way;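 further: potency means the concentration at half of the fitted maximal effect; 0% = uninhibited 1x PFK enzyme wells and -100% = no-enzyme wells; nearly all actives have a fitted effect of over 60% in size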
# Target sequence (O15648 whole entry, looked up): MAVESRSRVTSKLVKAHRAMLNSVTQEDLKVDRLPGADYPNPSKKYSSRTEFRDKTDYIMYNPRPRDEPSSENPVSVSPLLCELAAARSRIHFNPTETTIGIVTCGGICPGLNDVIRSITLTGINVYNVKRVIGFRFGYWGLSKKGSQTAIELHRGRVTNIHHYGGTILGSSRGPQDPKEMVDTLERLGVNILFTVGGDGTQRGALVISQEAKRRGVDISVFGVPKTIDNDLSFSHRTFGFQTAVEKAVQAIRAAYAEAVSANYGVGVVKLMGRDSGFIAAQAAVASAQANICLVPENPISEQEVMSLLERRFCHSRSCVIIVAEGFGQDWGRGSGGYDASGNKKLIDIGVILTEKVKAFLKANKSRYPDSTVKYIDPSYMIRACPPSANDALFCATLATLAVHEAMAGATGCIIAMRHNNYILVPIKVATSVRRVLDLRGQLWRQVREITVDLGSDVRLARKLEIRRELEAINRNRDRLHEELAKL
#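 Activity is normalized to no-enzyme wells (full inhibition) and 1.25 nM enzyme wells (no inhibition). Reaction: 0.5 mM F6P, 0.1 mM ATP, 45 min RT, ADP-Glo luminescence; concentration-response curves fitted and classed by quality.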
# KCNH2 3.1 block: qHTS for Inhibitors of KCHN2 3.1: Mutant qHTS | 340,000 tested, 0.95% active | activity change, % (tested at about 1.8 µM) | AID 720553, 2013 | U2OS KCNH2 3.1, thallium flux FluxOr; active compounds read low;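 active means maximum activity change below -70%; inconclusive means maximum activity change from -70% to -50%; inactive means maximum activity change above -50%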;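 further: thallium influx rate constant from kinetic fluorescence after stimulation buffer; on the % scale 0 is the no-effect control and ±100 the full control effect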
#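 FluxOr-based Tl+ influx in U2OS cells transduced with KCNH2 3.1 virus; rate constants normalized to DMSO controls.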
# Active calls of the source: *; u = inconclusive; x = no result shown; [ ] = remark or other dose.
SMILES,KCNH2 WT inh,TSG101-PTAP inh,Tb PFK inh,KCNH2 3.1 block
COc1cc(/C=N/NC(=O)CN2CCCCC2)ccc1OCc1ccccc1,-4.3,-4.2%,-5.2%,10.0
C[C@H]1CN=C(N(C)C)N1CC1CCC(C(C)(C)C)CC1 (stereo partly drawn),5.1,0.9%,-3.2%,-36.4
NC(=O)[C@H]1CC2(CC(c3cccc(NC(=O)COc4ccc(Cl)cc4)c3)=NO2)CN1C(=O)c1ccccc1C(=O)c1ccccc1 (stereo partly drawn),x,x,-6.3%,x
CCO/C(=C/c1sc2ccc(OC)cc2[n+]1CCCS(=O)(=O)[O-])CC,0.4,-4.7%,8.7%,-6.4
O=C(Nc1ccc(N2CCN(C(=O)c3ccc(Cl)cc3)CC2)cc1)c1cccs1,23.6,-0.4%,-0.2%,-73.6*
O=C(Nc1cccc(NC(=O)c2cccc([N+](=O)[O-])c2)n1)c1cccc([N+](=O)[O-])c1,-7.3,-7.4%,-2.2%,-83.8*
Cc1ccc(C(c2nnnn2Cc2cccs2)N2CCN(Cc3ccc4c(c3)OCO4)CC2)cc1 (stereo not drawn),-109.8*,0.4%,-0.7%,-95.1*
COc1ccc(CCNCC(=O)Nc2ccc(C)c(S(=O)(=O)N(C)C)c2)cc1OC,-1.1,-8.2%,-6.6%,1.7
Cc1ccc(C(=O)OCC(=O)NCC2COc3ccccc3O2)cc1 (stereo not drawn),-0.1,-3.4%,-0.9%,0.3
Cc1cc(NC(=O)c2ccc(-c3ccccc3[N+](=O)[O-])o2)no1,2.3,-1.2%,-0.6%,-4.0
CN(C)CCN(C(=O)/C=C/c1cccs1)c1nc2ccc(F)cc2s1,-7.9,-2.6%,2.5%,u
Cc1ccc(NC(=O)c2ccccc2NC(=O)Cc2ccccc2)cc1,-0.3,-0.5%,0.6%,9.2
Cc1ccc(C(=O)N/C(=C\c2ccc(Cl)cc2)C(=O)NCCN2CCOCC2)cc1,-93.3*,-2.9%,-1.5%,u
COC(=O)c1sccc1NC(=O)Nc1ccc(C(C)=O)cc1,16.3,-0.2%,-0.8%,-79.4*
CCn1nc(C(=O)OCC(=O)N(CCC#N)c2ccccc2)c2ccccc2c1=O,-5.5,-0.2%,-3.1%,-17.3
O=C1COc2ccc(C(=O)COC(=O)c3ncc(Cl)c(Cl)c3Cl)cc2N1,5.1,0.8%,u,-5.3
O=C1NC[C@H](Cc2ccccc2)N(C[C@H]2CCCN2C[C@H](Cc2ccccc2)N2C[C@H](Cc3ccc(O)cc3)N(CCc3ccccc3)C(=O)C2=O)C1=O,0.3,-2.1%,x,-0.6
COc1ccc(CN2CCN(Cc3c[nH]c4ccccc34)CC2)c(OC)c1,36.1,x,x,-102.4*
C/C=C\C(=O)Nc1cccc(C2=NOC3(C2)C[C@@H](C(N)=O)N(C(=O)CCCCC)C3)c1 (stereo partly drawn),-84.6*,-9.7%,2.9%,5.7
COc1ccc(C(=O)N2CCN(c3ccc(NC(=O)Cc4ccccc4)cc3)CC2)cc1,-24.6,-0.7%,-8.3%,-83.4*
O=C(COC(=O)c1cnc(Cl)c(Cl)c1)Nc1ccc(S(=O)(=O)N2CCCC2)cc1,17.8,-2.4%,-2.9%,-96.8*
CSc1ccc(CN2CCC(CO)(Cc3ccc(Cl)cc3)CC2)cc1,-32.8,-2.7%,-0.8%,-100.5*
COc1ccc(NC(=O)c2cccn(CC=C(C)C)c2=O)cc1,-3.0,-2.5%,-4.9%,-101.7*
O=C1NC(Cc2ccccc2)c2nc3ccc(Cl)cc3c(=O)n2-c2ccccc21 (stereo not drawn),x,x,-3.2%,x
CC(/C=N\NC(=O)CN1CCN(S(=O)(=O)c2ccc(C)cc2)CC1)=C\c1ccccc1,-7.6,-9.7%,-10.3%,-83.8*
SMILES,KCNH2 WT inh,TSG101-PTAP inh,Tb PFK inh,KCNH2 3.1 block
Cc1ccc(C(=O)NNC(=O)c2n[nH]c(=O)c3ccccc23)cc1C,5.7,0.0%,0.0%,-79.1*
COc1ccc(NC(=O)C2CCCN2C(=O)OC(C)(C)C)cc1 (stereo not drawn),4.8,-4.3%,-4.0%,3.7
Cc1ccc(S(=O)(=O)N2CCN(CC(=O)Nc3ccc([N+](=O)[O-])cc3)CC2)cc1C,-75.9*,-1.8%,-6.4%,-91.8*
CC(=O)Nc1ccc(S(=O)(=O)NCC(=O)N2CCN(S(=O)(=O)c3cccs3)CC2)cc1,2.3,-2.8%,0.4%,-101.3*
COc1ccc(C(CNC(=O)Cc2cccs2)N(C)C)cc1 (stereo not drawn),-0.8,1.4%,1.7%,-6.5
COC(=O)C1=C(C(=O)OC)[C@@H]2Nc3ccccc3[C@@]23C[C@@H](C(=O)OC)N(C(=O)c2ccc(Br)cc2)C3=N1,4.3,-0.9%,0.6%,-114.4*
CCNC(=O)CSc1nnc(CN2CCCCCC2=O)n1-c1ccccn1,-5.5,-3.3%,-1.8%,-0.5
NC(=O)[C@H]1CC2(CC(c3cccc(NC(=O)COc4ccc(Cl)cc4)c3)=NO2)CN1C(=O)c1ccc(Cl)cc1 (stereo partly drawn),-43.5,0.0%,-16.3%,-91.0*
COc1ccc(C(=O)NNC(=O)CSc2nnc(-c3cccnc3)n2C)cc1,x,0.3%,-3.1%,6.4
Cc1coc2c(C)c3oc(=O)c(CCC(=O)N4CCC(C(=O)NCCCC(=O)O)(c5ccccc5)CC4)c(C)c3cc12,-20.6,0.1%,0.1%,-197.0*
Cc1cc(C)c(-c2csc(NC(=O)/C=C/c3cccs3)n2)c(C)c1,-4.3,-10.5%,2.2%,-77.5*
COc1ccc(N2CCN(CC(O)COc3ccc(F)cc3)CC2)cc1 (stereo not drawn),18.2,-1.1%,-0.4%,-42.3
COc1ccc(-c2coc3cc(O[C@@H]4O[C@H](CO)[C@@H](O)[C@H](O)[C@H]4O)ccc3c2=O)cc1,2.2,-4.9%,12.4%,-151.3*
COc1ccc(/C=C(/NC(=O)c2ccc([N+](=O)[O-])cc2)C(=O)NCCCN(C)C)cc1,-84.1*,0.1%,-7.3%,u
Cc1ccc(S(=O)(=O)N2CCN(C(=O)COC(=O)CCOc3cc(C)ccc3C)CC2)cc1,-1.8,-0.6%,-5.4%,-12.9
O=[N+]([O-])c1c(Nc2ccccc2)ccc2nonc12,-2.6,-8.1%,-0.3%,6.5
Nc1c(-c2cccc(Cl)c2)cnn1-c1ccccc1,-6.0,-9.1%,-3.3%,-87.6*
COc1ccc(CCNC(=O)COc2ncnc3cc([N+](=O)[O-])ccc23)cc1,0.9,-3.9%,-0.3%,-107.3*
CCN1CCN(C(c2cccs2)C(C)NS(=O)(=O)c2ccc(C)cc2)CC1 (stereo not drawn),x,-0.9%,0.7%,-75.6*
COc1ccc(C(=O)N2CCC3(CC2)NCCc2[nH]cnc23)cc1,x,-4.5%,0.6%,-83.9*
COc1ccc(-n2nnnc2SCC(=O)Nc2ccccc2F)cc1,-10.6,1.0%,4.9%,-25.5
CC(=O)Nc1ccc(S(=O)(=O)NCCC(=O)N2CCC(Cc3ccccc3)CC2)cc1,-1.3,-2.2%,-2.0%,-9.0
CCc1ccc2nc(SCC(=O)Nc3nnc(C)s3)c(C)cc2c1,-6.0,1.3%,0.2%,-91.4*
Cc1ccc(S(=O)(=O)N2CCCCC2CCNC(=O)C(=O)NCC2CCCO2)cc1 (stereo not drawn),4.5,-0.1%,-2.4%,-29.5
CCOC(=O)C1CCN(Cc2ccc(OCc3ccccc3)cc2)CC1,7.0,-0.1%,5.3%,4.0
C[C@H](CO)N1C[C@H](C)[C@@H](CN(C)S(=O)(=O)c2ccccc2)Oc2c(NC(=O)NC3CCCCC3)cccc2C1=O,-9.8,1.6%,-0.2%,-166.2*
